Measured values published in PubChem BioAssay (EPA / NIEHS).
Some compounds were tested as several samples or in several runs, with calls that do not always agree. Calls of active or inactive are those of the source. Rule for the calls: active = hit-call score of the fitted dose curve at least 0.9, where 1 is the maximum; inactive = score below 0.9.

Each compound was assayed on Transforming growth factor beta 1 (TGFb1), TGFB1 (gene 7040) (assay: BSK_BE3C_TGFb1: BioMAP Diversity Plus: BE3C Assay for Transforming growth factor beta 1 (TGFb1) Biomarker Activity (AID 2283036)). Conditions: primary human bronchial epithelial cells; actives raise or lower the signal.
Description: BSK_BE3C is a cell-based, multiplexed-readout assay that uses bronchial epithelial cell, a human lung primary cell, with measurements taken at 24 hours after chemical dosing in a 96-well plate.BSK_BE3C_TGFb1 is an assay component measured in the BSK_BE3C assay. It measures TGF-b1 antibody related to regulation of gene expression using ELISA technology.Data from the assay component BSK_BE3C_TGFb1 was analyzed into 1 assay endpoint. This assay endpoint, BSK_BE3C_TGFb1, was analyzed with bidirectional fitting relative to DMSO as the negative control and baseline of activity. Using a type of binding reporter, gain or loss-of-signal activity can be used to understand changes in the signaling as they relate to the gene TGFB1. Furthermore, this assay endpoint can be referred to as a primary readout, because this assay has produced multiple assay endpoints where this one serves a signaling function. To generalize the intended target to other relatable targets, this assay endpoint is annotated to the growth factor intended target family, where the subfamily is transforming growth factor beta.
The levels of cell surface (or secreted, indicated by the prefix "s") biomarker endpoints were measured by ELISA. Overt cytotoxicity to cells in confluent adherent cultures (all systems other than the BT system) was assessed by measuring total protein levels using sulforhodamine B (SRB) staining in parallel cultures at the time of biomarker measurements, indicated as SRB endpoints. For proliferation assays for adherent cell types, individual cell types are cultured at sub-confluence and relative cell numbers quantified by SRB staining at time points optimized for each system (48 h: 3C and CASM3C systems; 72 h: BT and HDF3CGF systems; 96 h: SAg system). SRB was performed by staining cells with 0.1% SRB after fixation with 10% TCA and reading wells at 560 nm.Viability and proliferation of PBMC (T cells) was quantified by Alamar Blue reduction for the SAg and BT systems. For PBMC viability (referred to as PBMC Cytotoxicity within the assay endpoint names), cells were plated (75,000/well in a 96-well plate) and then chemical samples added for 1 h before addition of activators, SEB and TSST-1 (20 ng/mL final concentration each). Cells were incubated for 90 h. Then, Alamar Blue (20 uL/well) (Invitrogen, Cat DAL1100) was added for 6 h, and the plates were read with a fluorescence microplate reader at 546/580 nm (excitation/emission). For PBMC proliferation, cells were plated and activated as above but incubated for only 16 h prior to addition of Alamar Blue. Plates were read after 6 h.
With CC(C)CCCCCCCOC(=O)c1ccccc1C(=O)OCCCCCCCC(C)C the outcome was “inactive”. With Nc1ccc(-c2ccc(N)c(N)c2)cc1N the outcome was “inactive”. For O=C1C(Cl)=C(Cl)C(=O)C(Cl)=C1Cl, the outcome was “inactive”. CCCOC(=O)c1ccccc1C(=O)OCCC was tested, and the outcome was “inactive”. For CC(=O)/C=C/c1ccccc1, the outcome was “inactive”. With O=[N+]([O-])C=Cc1ccccc1 the AC50 was 5.17 µM (active). With Clc1ccc(-c2ccccc2)cc1 the outcome was “inactive”. For O=P1(NCCCl)OCCCN1CCCl (stereo not given), the outcome was “inactive”. For O=C(O)CCCc1ccc(N(CCCl)CCCl)cc1, the AC50 was 20 µM (active) and the outcome was “inactive”. CCCCCCCCCCCC#N was tested, and the outcome was “inactive”. In the case of O=[N+]([O-])c1ccc(Cl)cc1, the outcome was “inactive”. CC(C)COP(=O)(OCC(C)C)OCC(C)C was tested, and the outcome was “inactive”. CC1(C)[C@H](C(=O)O[C@H](C#N)c2cccc(Oc3ccccc3)c2)[C@@H]1C=C(Br)Br was tested, and the outcome was “inactive” and the AC50 was 1.2 µM (active). For COC(C)(C)CCC[C@H](C)C/C=C/C(C)=C/C(=O)OC(C)C, the outcome was “inactive”. N#CCCCCC#N was tested, and the outcome was “inactive”. For C=CC(=O)OCC(CC)CCCC (stereo not given), the outcome was “inactive”. O=c1c2ccccc2c(=O)c2c1cc(Cl)c1[nH]c3c([nH]c12)c(Cl)cc1c(=O)c2ccccc2c(=O)c13 was tested, and the outcome was “inactive”. For O=C1C=CC(=O)C=C1, the outcome was “inactive”. In the case of CC(C)(C)C(=O)CCl, the outcome was “inactive”. With CNC(=O)Oc1cc(C)c(SC)c(C)c1 the outcome was “inactive”. In the case of c1ccc(Nc2ccc3ccccc3c2)cc1, the outcome was “inactive”. CCc1cc(C)cc(CC)c1-c1c(OC(=O)C(C)(C)C)n2n(c1=O)CCOCC2 was tested, and the outcome was “inactive”. With CC(C)(C)C(O)C(Oc1ccc(-c2ccccc2)cc1)n1cncn1 (stereo not given) the outcome was “inactive”. O=C(CCl)c1ccccc1 was tested, and the outcome was “inactive”. With C=CCN(CC=C)C(=O)C(Cl)Cl the outcome was “inactive”. With COCC(=O)N(c1c(C)cccc1C)N1CCOC1=O the outcome was “inactive”. For O=S(=O)(c1ccccc1)c1ccccc1, the outcome was “inactive”. With CC(C)CCCCCCCOP(=O)(Oc1ccccc1)Oc1ccccc1 the outcome was “inactive”. With Oc1cc(Cl)ccc1Cl the outcome was “inactive”. In the case of CCC(C)c1cc([N+](=O)[O-])cc([N+](=O)[O-])c1OC(=O)C=C(C)C (stereo not given), the AC50 was 3.97 µM (active). In the case of CC(C)(c1cc(Cl)c(O)c(Cl)c1)c1cc(Cl)c(O)c(Cl)c1, the outcome was “inactive”. In the case of Cc1ccc(OP(=O)(Oc2ccc(C)cc2)Oc2ccc(C)cc2)cc1 (tested in a mixture with another compound), the outcome was “inactive”. O=c1[nH]c(Cl)c(Cl)cc1Cl was tested, and the outcome was “inactive”.
